# Source: PubChem BioAssay (several laboratories)
# In the library only some 4.9% were active in any assay of this set; here they are far more common.
# SKKanGAS inh: inhibitors of SKKanGAS S. pyogenes growth in kanamycin (SK-promoter or general growth effect); BacTiter-Glo, 6 h; inhibition, % at 7.5 µM; 300,000 compounds, 1.3% hits; AID 1662;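 active means mean replicate score, as percent of positive control median, at least 50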;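 further: strain carries kanamycin resistance gene driven by streptokinase promoter and grows in 40 µg/ml kanamycin; loss of luminescence reflects streptokinase promoter inhibition or plain growth inhibition; 0% = median of DMSO wells and 100% = positive control at its reference dose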
# tim10-1 inh: tim10-1 yeast growth inhibition | S. cerevisiae tim10-1 ts strain growth, BacTiter-Glo, 24 h | inhibition, % at 20 µM | 330,000 compounds, 2.2% hits | AID 463190;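 active means inhibition of at least 40%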;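 further: mutant grown at 25 °C; 0% = DMSO wells with yeast and 100% = wells holding no yeast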
# NALP1 yeast inh: blocks the NALP1 inflammasome reconstituted in yeast. S. cerevisiae NALP1/ASC/caspase-1 growth, X-gal OD620, 72 h. inhibition, % at 10 µM. 280,000 compounds, 0.61% hits. AID 2071; in the data active means inhibition mostly above about 24%, no sharp cut-off; inactive means mostly below about 32%
# NLRP3 yeast inh: NALP3 inhibition in yeast; Yeast reconstituted NLRP3/ASC/caspase-1, beta-gal luminescence, 24 h; inhibition, % at 10 µM; 330,000 compounds, 0.39% hits; AID 2825;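 active means inhibition of 50% or more; inactive means inhibition below 50%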;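 further: plate controls were induced DMSO wells for no effect and uninduced yeast grown without galactose for full effect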
# TIM10 inh: TIM10 yeast growth inhibition | S. cerevisiae TIM10 strain growth, BacTiter-Glo luminescence, 24 h | inhibition, % at 10 µM | 330,000 compounds, 1.4% hits;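 active means inhibition of 40% or more at the single tested concentration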;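 further: wild-type TIM10 isogenic control strain grown at permissive 25 °C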
# tim23-1 inh: tim23-1 yeast growth inhibition; 330,000 compounds, 1.3% hits; inhibition, % at 20 µM; S. cerevisiae tim23-1 growth, BacTiter-Glo luminescence, 24 h;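 active means growth inhibition of the mutant yeast at or above 50%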;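 further: temperature-sensitive mutant grown at 25 °C; plate controls were DMSO-treated mutant yeast for no effect and medium wells lacking yeast for full effect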
# tim10-1 confirm: confirmation of tim10-1 mutant yeast growth inhibitors. shares compounds with tim10-1 inh. inhibition, % at 20 µM. 7,400 compounds, 56% hits. S. cerevisiae tim10-1 ts strain growth, BacTiter-Glo, 24 h;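 active means inhibition of yeast growth at or above a set limit in either of two repeat tests at 20 µM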;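 further: tim10-1 mutant grown at permissive 25 °C to find synthetic lethal compounds; 0% = DMSO yeast wells and 100% = medium wells without yeast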
# TIM10 conf: TIM10 yeast growth inhibition, confirmed. shares compounds with TIM10 inh. S. cerevisiae tim10 strain growth, BacTiter-Glo luminescence, 24 h. inhibition, % at 10 µM. 4,600 compounds, 63% hits. AID 463215;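 active means inhibition of yeast growth at or above a set limit in either of two replicates at 10 µM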;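 further: this counterscreen used the strain with wild-type TIM10; 0% = yeast with DMSO and 100% = medium wells lacking yeast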
# tim23-1 confirm: tim23-1 yeast growth inhibition, confirmed | inhibition, % at 20 µM | AID 463218 | S. cerevisiae tim23-1 growth, BacTiter-Glo luminescence, 24 h | 4,400 compounds, 83% hits | shares compounds with tim23-1 inh;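 active means inhibition above about 39% in either of two replicate wells at 20 µM, limit read from the data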;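 further: temperature-sensitive tim23-1 mutant grown at 25 °C; 0% = DMSO wells with yeast and 100% = medium wells without yeast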
# * marks the source's active call; other numbers are inactive results; / = no result shown.
SMILES,SKKanGAS inh,tim10-1 inh,NALP1 yeast inh,NLRP3 yeast inh,TIM10 inh,tim23-1 inh,TIM10 conf,tim23-1 confirm,others
O=C1NC(=O)N(Cc2ccc(F)cc2)C(=O)/C1=C\c1ccc([N+](=O)[O-])s1,13,70*,/,12,83*,60*,25,76*,tim10-1 confirm=75*
O=C1N[C@@H](Cc2ccccc2)C(=O)N2[C@H]1C[C@H]1c3ccccc3N(OOSc3ccccc3)[C@H]12,5,15,/,11,44*,25,18,/,
Oc1cc(Cl)ccc1Oc1ccc(Cl)cc1Cl,17,39,/,20,45*,48,68*,/,
CN1C(=O)C(=Cc2ccccc2OS(=O)(=O)c2ccccc2)C(=O)N(C)C1=O,19,25,18,-28,35,77*,/,73*,
N[C@@H](Cc1c[nH]c2ccccc12)c1nnc(SCc2ccc(Cl)cc2)o1,-11,39,13,6,41*,13,40*,/,
O=C1NC(=O)N(Cc2ccc(F)cc2)C(=O)/C1=C\c1ccc(N2CCCC2)cc1,2,23,12,31,11,25,/,/,
COc1ccc(NC(=O)N2C[C@@H]3C[C@@H](C2)c2cccc(=O)n2C3)c(OC)c1,-1,6,10,4,0,16,/,/,
Cc1cc(N=Nc2ccccc2C)ccc1N,3,22,/,41,22,64*,/,0,
CCCc1nc2ccccc2c(=O)n1-c1ccc(OC)cc1,-3,7,10,8,6,0,/,/,
Cc1[nH]c2ccc(OC(F)(F)F)cc2c1CCNCc1ccc(Cl)cc1,17,28,30,27,35,66*,/,16,
CCOP(=O)(C(NC(=O)c1ccccc1Cl)=C(Cl)Cl)c1ccccc1 (configuration not stated),-29,22,-2,10,-10,11,/,/,
O=C1NC(=O)C(=Cc2ccccc2OCCOc2ccc([N+](=O)[O-])cc2)C(=O)N1,/,/,-4,/,/,/,/,/,
COc1ccc(-c2nn(Cc3ccccc3)cc2C(=O)NC2CC2)cc1OC,/,5,/,17,0,14,/,/,
Cc1cc(C(C#N)c2ccc(Cl)cc2)c(Cl)cc1NC(=O)c1cc(I)cc(I)c1O (configuration not stated),105*,43*,/,35,38,70*,/,61*,tim10-1 confirm=45*
COC(=O)[C@@H]1C[C@]2(C(=O)O)c3ccccc3N(OOSc3ccccc3)[C@@H]2N1C(=O)OC,3,-6,/,9,2,-6,/,/,
Cc1[nH]c2ccc(OC(F)(F)F)cc2c1CCNCc1cccc([N+](=O)[O-])c1,-2,-26,4,-1,32,13,/,/,
CCOC(=O)C1=C(N)Oc2cc(C)oc(=O)c2C12C(=O)N1c3c(cc(OC)cc32)C(C)=CC1(C)C (configuration not stated),7,28,1,2,27,21,/,/,
Nc1ccc(N=Nc2ccccc2)cc1,8,18,15,32,4,12,/,/,
O=P(Nc1ccccc1Cl)(c1ccccc1)c1nc2c(s1)CCCC2 (configuration not stated),-1,37,0,-86,41*,35,21,/,
Cc1oc(-c2ccccc2)nc1CN1C(=O)C(C)N=C(c2ccccc2F)c2cc(Cl)ccc21 (configuration not stated),10,39,43,11,20,52*,/,57*,
CCc1ccccc1NC(=O)CSc1nnc([C@@H](N)Cc2c[nH]c3ccccc23)o1,2,23,20,1,29,26,/,/,
O=C(CCCN1CCC2(CC1)C(=O)NCN2c1ccccc1)c1ccc(F)cc1,13,-5,12,21,2,-1,/,/,
CN1C(=O)C(=Cc2ccccc2OCCOc2ccc([N+](=O)[O-])cc2)C(=O)N(C)C1=O,6,50*,3,14,69*,74*,66*,90*,tim10-1 confirm=42*
C[C@@H]1CCC2[C@@H](C)C(=O)O[C@@H]3OC4(C)CCC1[C@@]23OO4 (some centres not stated),/,23,/,0,18,7,/,/,
COc1ccc(-n2c(/C=C/c3ccc4c(c3)OCO4)nc3ccccc3c2=O)cc1,10,26,22,0,17,50*,/,45*,
C=CC1CN2CCC1CC2[C@@H](OC(=O)c1ccc(OC)cc1)c1ccnc2ccccc12 (some centres not stated),-1,20,23,0,19,30,/,/,
COc1ccc(CN2C(=O)NC(=O)/C(=C/c3ccc([N+](=O)[O-])s3)C2=O)cc1,13,67*,10,2,82*,59*,24,75*,tim10-1 confirm=75*
CCOP(=O)(Cc1cc(C(=O)CC)c(C)o1)OCC,8,12,14,20,-2,23,/,/,
CCCc1nc2ccccc2c(=O)n1-c1cccc(OC)c1,-7,9,-5,5,0,83*,/,21,
CCN(CC)c1ccc(N=Cc2c(O)n(-c3ccccc3)c(=O)[nH]c2=O)cc1,4,27,/,11,41*,20,19,/,
